ChEMBL document CHEMBL4513216, “Probing the Open Global Health Chemical Diversity Library for Multistage-Active Starting Points for Next-Generation Antimalarials” (ACS Infect Dis, 2020)
Among all 69,000 compounds or so, about 8,600 (12%) showed an effect of 50% or more. The sample as a whole holds a higher share of strong results than the screen did.

Tested on: Plasmodium berghei
Assay: Screen against P. berghei liver stage (PbLuc), transformed with Luciferase, at 10uM
Assay type: functional, HepG2
Settings: tested at 10 uM

SMILES	INHIBITION [%]
CCOC1Sc2nnc(C)n2N=C1c1ccc(Cl)cc1 (configuration not stated)	31.8
O=C1CCC(CCC(=O)N2CCCC2c2nccs2)=NN1 (configuration not stated)	27.6
O=C(O)CCN(Cc1ccc(F)c(F)c1)C(=O)C1CC1	40.1
CO[C@H]1CCN(Cc2cccs2)[C@@H]2CN(Cc3ccncc3)C[C@H]12	61.3
CCN(Cc1nc2c(cnn2C)c(=O)[nH]1)Cc1ccccc1Cl	-29.8
Cc1ncc(C(=O)NCCNC(=O)c2ccccc2)s1	0.411
CC(=O)NC1CCN(c2nc(N)nc3c2CCCC3)C1 (configuration not stated)	46.6
COCCC(=O)N1CCCCC1c1ccc(F)cc1 (configuration not stated)	48
O=S(=O)(C1CC1)N1CCC2(CN(c3ncccn3)C2)C1	54.8
CCOc1cc(CNC(C)c2ccc(F)cc2)ccn1 (configuration not stated)	21.5
c1cc(-c2n[nH]cc2-c2ccnc(N3CCCC3)n2)ccn1	33.7
Cc1cccc(CN2Cc3[nH]nc(COCCO)c3C2)n1	29
CCc1noc(CS(=O)(=O)CC(=O)N2c3ccccc3CC2C)n1 (configuration not stated)	-21
CNC(=O)[C@@H]1C[C@@H](NC(=O)c2ccc(OC)o2)CN1Cc1sccc1C	20.8
O=C1CCCN1CC1CN(CC2CCOCC2)Cc2nccn2C1 (configuration not stated)	57.4
Cn1cccc1C(=O)NC(C)(C(N)=O)c1cccc(Cl)c1 (configuration not stated)	11.5
CCCc1noc(C2CCCCN2C(=O)C2CCCC2)n1 (configuration not stated)	-11.7
COC(=O)C1Cc2nc[nH]c2CN1Cc1ccc(Sc2ncccn2)o1 (configuration not stated)	35.7
O=S(=O)(c1cccc(F)c1)N1CC[C@H]2[C@H]1CCN2c1ncccn1	-12.4
CCOCCN1CCN([C@@H]2c3ccccc3C3(CCNCC3)[C@H]2O)CC1	29.4
CCCSc1ncc(-c2nccn2CCC(N)=O)cn1	53.3
Cc1cnc2n(c1=O)CC(C(=O)NCc1ccccc1Cl)CS2 (configuration not stated)	65.9

SMILES	INHIBITION [%]
O=C(NCCc1ccccc1)C1CCCN(c2ccc3nncn3n2)C1 (configuration not stated)	-23.5
COC(=O)c1ccc(N2CCN(C(=O)C(C)C)C(C)C2)cc1 (configuration not stated)	-37.6
Cc1ncncc1C(=O)N1CCCN(Cc2nccn2C(C)C)CC1	-49.5
Cc1nnc(SC2CCN(c3sccc3C#N)C2=O)s1 (configuration not stated)	16.8
Cc1cnn(CC2CN(CC(=O)Nc3nncs3)CCO2)c1 (configuration not stated)	30.76
CC(=O)N(Cc1ncc(C)o1)C1CCN(Cc2nccn2C)C1 (configuration not stated)	11.45
COCCN1CCC2(CC1)CN(C(=O)c1cccs1)CCO2	-23.3
COc1cc(N2C[C@@H]3COC[C@]3(COc3ccccn3)C2)ncn1	-6.3
Cc1[nH]ccc1C(=O)Nc1cccc(CN2CCC(O)CC2)c1	-4.74
CC(=O)NCC(=O)N1CCc2c(CNc3ncccn3)cncc2C1	-2.17
Cc1cnc2n(c1=O)C(CC(=O)NCc1ccc(F)cc1)CS2 (configuration not stated)	18.3
CNC(=O)c1cn[nH]c1C1CCN(Cc2ccccc2F)C1 (configuration not stated)	-10.5
CC(C)CNC(=O)Nc1ccc(CN2CCOC2=O)cc1	23.2
Cc1nc(-c2ccc(F)c(F)c2)cc(C2CCNCC2)n1	-2.09
Cc1cc(-c2cnn(CCNC(=O)C3CC3)c2C2CC2)on1	59.7
CC(=O)NCc1ccc(C(=O)N2CCCCC2Cn2cccn2)o1 (configuration not stated)	61.7
COCCc1noc(CN2CCCC2Cn2nc(C)nc2C)n1 (configuration not stated)	64.8
CCCc1nnc(N2C[C@@H](C)[C@@](C)(O)C2)s1	9.96
O=C(C1NCCc2[nH]cnc21)N1CCC2(C=Cc3ccccc32)CC1 (configuration not stated)	53
CCOn1c(SC(C)C)nc2ccccc2c1=O	56.3
O=C(NCc1nccn1CCc1ccccc1)NCC1(O)CCC1	-4.15
O=C(c1cccnc1)N1CCC(c2nc(O)cc(-c3ccncc3)n2)C1 (configuration not stated)	1.5

SMILES	INHIBITION [%]
Fc1cccc(OC2CCN(CCn3cc4ccccc4n3)CC2)c1	75.2
CCc1nnc(CN(C)c2nccc(N3CCCC(O)C3)n2)o1 (configuration not stated)	42.1
COc1cc(F)ccc1-c1cc(N)ccn1	49.6
COc1ccccc1C(=O)N1CCOCC1c1c(C)n[nH]c1C (configuration not stated)	-34.8
COc1ncccc1CN1Cc2nccn2CC(Cn2cccn2)C1 (configuration not stated)	24.9
CN(C)C(=O)N1C[C@H]2CC[C@@H](C1)N(C(=O)CCCn1cncn1)C2	6.8
CN(C)S(=O)(=O)N1CCC(c2n[nH]cc2-c2ccnc(N)c2)C1 (configuration not stated)	-9.215
COCC(=O)N1CCC2(COCc3cnc(N4CCOCC4)nc32)C1 (configuration not stated)	84.7
Cc1ccc(C(=O)N2CCC3(CC(N(C)c4ccncn4)C3)C2)cn1 (configuration not stated)	41.2
CCOC(=O)CN1CCC2(CCCN(CCOc3ccccc3)C2)C1 (configuration not stated)	21.1
CN(C)C(=O)CN1C[C@H]2CN(Cc3cccc(F)c3)C(=O)[C@H]2C1	25.2
NC(=O)c1cn(CC2CCC2)c(C2CC2)n1	-21.8
COCCN(C)C1COC2(CCN(Cc3cccc(F)c3)CC2)C1 (configuration not stated)	26.4
O[C@H]1[C@H](n2cc(-c3cccnc3)nn2)c2ccccc2C12CCNCC2	31.2
COc1ncccc1CNC(=O)c1cc(Cl)ccn1	-22.8
CC(C)COC1CCN(S(=O)(=O)Cc2cccc(F)c2)CC1	20.9
CC(C)N1CCC(NC(=O)c2cn(-c3ccc(F)cc3)nn2)C1 (configuration not stated)	23.7
CC(C)SCc1cccc(NC2CCN(C)C2=O)c1 (configuration not stated)	-13.9
CN1CC(=O)N(c2cccnc2)Cc2c(NC3CC3)ncnc21	41.6
O=C1CC[C@@H]2[C@@H](CCN2C(=O)c2ccsc2)N1CC1CC1	47.8
Cc1nc(C)c(S(=O)(=O)NC(=O)c2ccoc2)s1	64.4
COCCn1cc(C(=O)NC2CCS(=O)(=O)C2)c2ccccc2c1=O (configuration not stated)	42.8

SMILES	INHIBITION [%]
COCCN1CCCn2c(nc(CNC(=O)COC)cc2=O)C1	31.2
CCCOc1ccc(CC2=NC(C)(CO)CO2)cc1 (configuration not stated)	58.3
CCN1CCNC(=O)C12CCN(C(=O)c1ccccn1)CC2	-5.25
CCc1nnc2n1CCN(Cc1cc(Cl)c3c(c1)OCCO3)C2	10.235
Cc1cnc(-c2nc(C3CCCN(Cc4ccccc4C)C3)no2)cn1 (configuration not stated)	25.75
Cn1nc(C2CCCN(Cc3cc(F)ccc3F)C2)c2nccnc21 (configuration not stated)	40
CN(Cc1nc(CC2CC2)no1)CC1COc2ccccc2O1 (configuration not stated)	29.6
CCC(C)N(Cc1ccsc1)C(=O)c1ccc(CO)cc1 (configuration not stated)	2.7
COc1cccc(CNc2nc(O)cc(C3CC(=O)N(C)C3)n2)c1 (configuration not stated)	17.1
CCn1nc(C)c(CN(C)S(=O)(=O)c2cnn(C)c2)c1C	6.83
NC(=O)c1nc2c(s1)CCN(C(=O)Nc1cccc(Cl)c1)CC2	80.2
CNC(=O)N1CCN(C(=O)N(C)C)CC2(CC(=O)N(C)C2)C1 (configuration not stated)	26.3
Cc1nc(N(C)C)nc(-c2cccc(-c3ccn(CCCO)n3)c2)c1C	14.9
c1cc(CN2CCOCC3(CCN(CC4CCOCC4)CC3)C2)ccn1	39.2
Cc1ccc(CNS(=O)(=O)C=c2[nH]c(=O)n3cccc3c2=O)cc1	0
CCOCCCNC(=O)c1nn(CC)cc1Cl	7.9
CC(C)NC(=O)c1sccc1N(C)S(=O)(=O)c1ccc(Cl)cc1	0
NS(=O)(=O)CCCNC(=O)C1(c2cccc(Cl)c2)CC1	11.8
CN(C)c1nc2n(c(=O)n1)CCN2C(=O)Nc1cccc(Cl)c1	78.1
CC(C)c1noc(C(C)N2CCN(Cc3cccs3)CC2)n1 (configuration not stated)	15.5
CCn1cc(NC(=O)C2CCN(Cc3nc(C(C)C)no3)CC2)cn1	53.9
Cc1ccnn1CC(=O)N1CCN(C2CCc3ccccc3C2)CC1 (configuration not stated)	10.7

SMILES	INHIBITION [%]
COCCC(=O)N1C[C@@H](O)[C@H](N2CCN(c3ccccc3)CC2)C1	16.5
COc1cccc(-c2cc(C(=O)NCCCn3nc(C)cc3C)[nH]n2)c1	-68.9
Cc1cccc(C(=O)N2CCC[C@]3(C[C@@H](OCC4CC4)CO3)C2)n1	52
O=C(Nc1ccc2c(c1)OCO2)N1CCN(CCn2ccnc2)CC1	6.99
Cc1cc2nc(CN(C)c3ccccc3)cc(=O)n2o1	12.9
CCOc1cc(C)nc(N2CCN(C(=O)c3cnc[nH]3)CC2)n1	-3.2
O=C1CCC[C@]2(CN(S(=O)(=O)C3CCCCC3)C[C@H]2c2cccnc2)N1	-11.4
CC(C)CC(=O)N[C@H](C)c1c(-c2ccc(Cl)cc2)noc1C(=O)O	7.5
Cc1cc(C)n(CC2CN(c3ncnc4[nH]ccc34)CCO2)n1 (configuration not stated)	-21.7
CCn1cc(CNC(=O)CCn2ncc3c(Cl)cccc32)cn1	54.9
COCC1(C(=O)N[C@H]2CN(c3ccnc(C)c3)C[C@@H]2C2CC2)CCC1	51.3
COc1coc(CN2CCCC3(CCC(=O)N(C4CC4)C3)C2)cc1=O (configuration not stated)	53.6
CC(C)c1cc(C2CCN(C(=O)Cn3nc4ccccc4n3)CC2)[nH]n1	53.2
Cc1cc(Cl)ccc1C(=O)C1CCCN(Cc2cnc(N(C)C)s2)C1 (configuration not stated)	83
CN(Cc1ccc(F)cc1)S(=O)(=O)N1CCOCC1	-8.005
Cc1ccc(CN2Cc3nnn(C)c3C(COCC3CC3)C2)s1 (configuration not stated)	71.8
NC(=O)c1ccc2c(c1)nc1n2CCN(Cc2ccco2)C1	-7.9
COCCN1CCO[C@@H]2CN(C(=O)Cc3cccc(F)c3)CC[C@@H]2C1	10.5
c1cc(CN2CCCC(c3noc(C4CC4)n3)C2)no1 (configuration not stated)	51.6
